Bioassay records deposited in PubChem by Broad Institute.
This is one part of a sample in which hits are shown more often than they occur.
PD-1 reversal: reversal of PD-1 mediated T-cell inhibition; 29,000 tested, under 10 active; activation, % (test concentration not listed); AID 2316; primary human CD4 T cells, PD-L1 beads, CellTiter-Glo 96 h; call rule not given here;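 also: 0% = median vehicle wells and 100% = positive control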
NOMO-1 viab: STK33 inhibitor candidate reducing NOMO-1 cell viability. inhibition, % (no concentration beside the values). NOMO-1 AML viability, CellTiter-Glo luminescence, 72 h. 37,000 compounds, 7.5% hits. AID 2330; in the data active = inhibition above about 80%; inconclusive = no clear call, values can overlap the other calls
STK33 kin inh: inhibitors of human STK33 kinase; inhibition, % at 12.5 µM; Q9BYT3; 27,000 compounds, 0.44% hits; ADP-Glo luminescence, MBP substrate; in the data active = inhibition above about 20%; inconclusive = no clear call, values can overlap the other calls
Target sequence (Q9BYT3 whole entry, looked up): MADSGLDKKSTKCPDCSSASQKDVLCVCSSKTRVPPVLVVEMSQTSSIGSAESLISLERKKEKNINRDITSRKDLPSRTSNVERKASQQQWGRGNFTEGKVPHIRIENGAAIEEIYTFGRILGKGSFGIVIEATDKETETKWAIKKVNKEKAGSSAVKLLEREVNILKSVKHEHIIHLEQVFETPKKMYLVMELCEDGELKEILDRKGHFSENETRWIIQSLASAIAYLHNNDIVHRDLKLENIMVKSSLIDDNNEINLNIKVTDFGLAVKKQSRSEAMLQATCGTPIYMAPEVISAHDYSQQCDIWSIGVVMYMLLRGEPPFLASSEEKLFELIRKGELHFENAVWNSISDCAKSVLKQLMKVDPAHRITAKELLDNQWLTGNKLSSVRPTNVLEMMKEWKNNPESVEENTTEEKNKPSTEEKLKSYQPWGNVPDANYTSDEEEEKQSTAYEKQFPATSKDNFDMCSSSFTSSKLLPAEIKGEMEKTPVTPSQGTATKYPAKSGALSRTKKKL
* marks the source's active call; other numbers are inactive results; ? = inconclusive; nt = no result shown.

SMILES	PD-1 reversal	NOMO-1 viab	STK33 kin inh
C[C@@H]1CN([C@H](C)CO)C(=O)Cc2cc(NC(=O)Nc3ccc(F)cc3)ccc2O[C@@H]1CN(C)S(=O)(=O)c1cn(C)cn1	nt	20.0	1.0
C[C@H](CO)N1C[C@H](C)[C@H](CN(C)CC2CCCCC2)Oc2ccc(NS(=O)(=O)c3ccccc3)cc2CC1=O	nt	28.9	-0.3
CCOC(=O)c1c(NC(=O)c2nc3ncccn3n2)sc2c1CCCC2	1.1	23.1	5.5
C[C@@H]1CN([C@H](C)CO)C(=O)Cc2cc(NC(=O)Cc3cn(C)c4ccccc34)ccc2O[C@@H]1CN(C)Cc1ccc(C(=O)O)cc1	-0.3	-0.2	-4.9
FC(F)(F)c1cc(-c2ccc3ccccc3c2)no1	0.4	88.1*	nt
C[C@H](CO)N1C[C@H](C)[C@H](CN(C)Cc2ccccc2)Oc2ccc(NS(=O)(=O)c3ccc(Cl)cc3)cc2CC1=O	0.1	?	2.1
O=C(NCCc1c[nH]c2ccccc12)Nc1ccc(Cl)c(Cl)c1	nt	26.8	3.4
COc1ccccc1CCNC(=O)c1ccoc1C	1.2	9.9	-1.8
C[C@H](CO)N1C[C@H](C)[C@H](CN(C)Cc2ccc3c(c2)OCO3)Oc2ccc(NC(=O)Nc3ccc4c(c3)OCO4)cc2C1=O	0.2	93.4*	nt
C[C@H]1CN([C@@H](C)CO)C(=O)c2cc(NS(=O)(=O)c3ccc(F)cc3)ccc2O[C@H]1CN(C)Cc1ccc(Cl)c(Cl)c1	0.9	11.2	nt
O=C(O)COc1ccc(S(=O)(=O)NC2CCCCC2)cc1Cl	nt	-26.7	-2.6
O=c1c2ccccc2n(Cc2ccc(Cl)cc2)c(=O)n1Cc1ccc(Cl)cc1	0.2	36.7	nt
Cc1noc(C)c1S(=O)(=O)Nc1cccc2c1O[C@@H](CN(C)Cc1ccc(C(=O)O)cc1)[C@@H](C)CN([C@@H](C)CO)C2=O	0.3	25.4	nt
C[C@@H]1CN([C@H](C)CO)C(=O)c2cccc(NC(=O)c3ccncc3)c2O[C@@H]1CN(C)Cc1ccc(C(=O)Nc2ccccc2N)cc1	-0.9	127.9*	nt
Cc1ccc2ccc(C(Nc3ccccn3)c3c(F)cccc3Cl)c(O)c2n1 (stereo not given)	-12.2	110.0*	-1.2
CCc1ccc(-c2nc3ccccc3c(=O)o2)cc1	-0.9	18.6	1.4
CC(=O)OC(C[C@@]1(C)[C@H](C)[C@H](OC(C)=O)C[C@@]23COC(=O)C2=CCC[C@@H]31)c1ccoc1 (stereo not given in full)	nt	nt	-5.6
CC(C)NC(=O)Nc1ccc2c(c1)CC(=O)N([C@@H](C)CO)C[C@@H](C)[C@@H](CN(C)Cc1ccc(C(=O)Nc3ccccc3N)cc1)O2	-3.8	107.3*	nt
C[C@H](CO)N1C[C@H](C)[C@H](CN(C)CC2CCCCC2)Oc2ccc(NC(=O)Nc3ccc(C(F)(F)F)cc3)cc2C1=O	-6.4	115.7*	nt
C[C@@H]1CN([C@@H](C)CO)C(=O)c2cc(NC(=O)Nc3cccc4ccccc34)ccc2O[C@@H]1CN(C)C(=O)Nc1ccc(C(F)(F)F)cc1	-2.7	51.9	0.2
Cc1cc(COc2ccccc2OCc2cc(C)no2)on1	nt	nt	-3.4
CC1(C)CC(=O)c2c([nH]c(-c3ccccc3)c2-c2ccccc2)C1	-7.5	92.0*	nt
N#C/C(=C\c1ccc(O)c(O)c1)C(=O)NCCCc1ccccc1	-1.6	92.3*	3.1
CC(CN1CCN(Cc2ccccc2)CC1)N(C(=O)c1ccc(C(C)(C)C)cc1)c1ccccn1 (stereo not given)	-0.8	45.3	-2.2
C[C@H]1CN([C@@H](C)CO)C(=O)c2cc(NC(=O)Nc3ccc(C(F)(F)F)cc3)ccc2O[C@@H]1CN(C)Cc1ccc(Oc2ccccc2)cc1	1.1	48.2	-3.6
SMILES	PD-1 reversal	NOMO-1 viab	STK33 kin inh
CN[C@H]1CC[C@@H](c2ccc(Cl)c(Cl)c2)c2ccccc21	nt	107.1*	3.0
COc1ccc(S(=O)(=O)N(C)C[C@H]2Oc3ccc(NC(=O)Nc4ccc(C(F)(F)F)cc4)cc3C(=O)N([C@H](C)CO)C[C@@H]2C)cc1	-1.0	44.6	-0.4
COc1ccc([N+](=O)[O-])cc1NC(=O)c1ccccc1N(C)S(=O)(=O)c1ccc(C)cc1	-0.9	25.6	-1.0
COc1ccc(CN(C)C[C@H]2Oc3ccc(NS(=O)(=O)c4ccc(OC)cc4)cc3C(=O)N([C@@H](C)CO)C[C@H]2C)cc1	2.0	26.0	nt
C[C@H]1CN([C@@H](C)CO)C(=O)c2cccc(NC(=O)c3cnccn3)c2O[C@@H]1CN(C)Cc1ccc(C(=O)Nc2ccccc2N)cc1	-2.3	107.8*	nt
COc1ccc(OC)c(C2C(C(=O)Nc3ccccc3OC)=C(C)Nc3ncnn32)c1 (stereo not given)	nt	-15.5	-2.9
COc1ccc(C(Nc2cccc(C)n2)c2ccc3ccc(C)nc3c2O)c(OC)c1OC (stereo not given)	-13.0	96.3*	4.6
COc1ccc(S(=O)(=O)Nc2ccc3c(c2)C(=O)N([C@H](C)CO)C[C@@H](C)[C@@H](CN(C)Cc2ccc(Oc4ccccc4)cc2)O3)cc1	-1.0	110.6*	nt
C[C@@H]1CN([C@@H](C)CO)C(=O)c2cccc(NS(=O)(=O)c3ccc(F)cc3)c2O[C@@H]1CN(C)Cc1ccc(C(=O)Nc2ccccc2N)cc1	0.6	128.7*	nt
CC[C@H](NS(=O)(=O)c1ccc(C)cc1)C(=O)Oc1cc2oc(=O)cc(C)c2cc1Cl	1.4	24.9	1.2
Cc1nonc1OCCNc1ccc(C(F)(F)F)cc1[N+](=O)[O-]	0.0	4.4	-1.6
C[C@@H]1CCCCO[C@@H](CN(C)Cc2ccccc2)[C@@H](C)CN([C@H](C)CO)C(=O)c2cc(NS(=O)(=O)c3ccc(Cl)cc3)ccc2O1	-1.7	40.5	0.5
Cc1cc(C)c(C)c(Oc2coc3cc(OCC(=O)Nc4ccccc4F)ccc3c2=O)c1	nt	12.8	1.8
COc1ccc(C(=O)Nc2ccc(C)c(C)c2)cc1	-0.7	22.8	nt
C[C@H]1CN([C@@H](C)CO)C(=O)Cc2cc(NS(C)(=O)=O)ccc2O[C@H]1CN(C)Cc1ccc(C(=O)Nc2ccccc2N)cc1	-0.8	83.8*	nt
O=C(Nc1ccc2c(c1)OCCO2)C1CCCN(S(=O)(=O)c2ccc(F)cc2)C1 (stereo not given)	-1.5	-0.8	1.3
CC(=O)NC(=O)NCc1ccccc1	1.5	-3.3	nt
CCc1c(C)sc(NC(=S)Nc2cnccn2)c1C(=O)OC	-4.6	27.1	1.5
CC(C)NC(=O)Nc1cccc2c1O[C@H](CN(C)Cc1ccc(Cl)c(Cl)c1)[C@@H](C)CN([C@@H](C)CO)C2=O	-2.8	54.1	nt
COC(=O)CC(O)(CCCC(C)(C)O)C(=O)O[C@@H]1C(OC)=C[C@]23CCCN2CCc2cc4c(cc2[C@@H]13)OCO4 (stereo not given in full)	-15.3	98.8*	3.7
O=C(O)C(Cc1ccccc1)N1C(=O)C2C3C=CC(C3)C2C1=O (stereo not given)	1.5	-1.0	-2.3
COc1ccc([N+](=O)[O-])cc1N(CC(=O)Nc1cccc(C)c1)S(C)(=O)=O	3.5	23.8	-2.1
COC(=O)c1c(NC(=S)Nc2cccc(NC(C)=O)c2)sc(C)c1C	nt	nt	3.6
CC(C)NC(=O)Nc1cccc2c1O[C@@H](CN(C)Cc1ccc(Cl)c(Cl)c1)[C@H](C)CN([C@H](C)CO)C2=O	-2.4	63.0	nt
